Data: the supplement of paper PMC13380429

System: Vero E6 infected with SARS-CoV-2
Assay: inhibition of SARS-CoV-2 cytopathic effect; higher = more antiviral protection, active = above 15
Conditions: 48 h

Measured: inhibition of SARS-CoV-2 cytopathic effect

CC1(C)Oc2ccc(C#N)cc2[C@@H](N2CCCC2=O)[C@@H]1O [levcromakalim]
inactive: 1 nM 0.65% | 8.33 nM 1.1% | 100 nM 0.31% | 833.33 nM 1.22% | 10000 nM 2.06%

CCOc1nc2cccc(C(=O)OCc3oc(=O)oc3C)c2n1Cc1ccc(-c2ccccc2-c2noc(=O)[nH]2)cc1 [azilsartan-medoxomil]
inactive: 1 nM 0.24% | 8.33 nM 1.14% | 100 nM 2.01% | 833.33 nM 1.93% | 10000 nM -0.28%

Cc1ncc(CO)c(/C=N/NC(=O)c2ccncc2)c1O [pyridoxal-isonicotinoyl-hydrazone]
inactive: 1 nM 3.14% | 8.33 nM -0.89% | 100 nM -0.41% | 833.33 nM 0.28% | 10000 nM -0.54%

COc1ccc(-c2ccc3c(N4CCOCC4)nc(N4C[C@@H](C)O[C@@H](C)C4)nc3n2)cc1CO
inactive: 1 nM 1.75% | 8.33 nM 0.2% | 100 nM 2.09% | 833.33 nM 0.86% | 10000 nM -2.33%

N=C(N)NCCN1CCCCCCC1 [guanethidine]
inactive: 1 nM 1.98% | 8.33 nM 0.59% | 100 nM 4.01% | 833.33 nM 2.31% | 10000 nM 0.3%

C[C@]12CC[C@H](O)C[C@H]1CC[C@@H]1[C@@H]2C[C@@H](O)[C@]2(C)[C@@H](C3=CC(=O)OC3)CC[C@]12O [digoxigenin]
inactive: 1 nM -0.69% | 8.33 nM -0.54% | 100 nM -6.58% | 833.33 nM -10.3% | 10000 nM -14.1%

N#Cc1ccc(Oc2ccc3c(c2)COB3O)cc1 [crisaborole]
inactive: 1 nM 0.74% | 8.33 nM 0.97% | 100 nM 1.46% | 833.33 nM -0.75% | 10000 nM 4.65%

OCCn1cc(-c2cnc3nnn(Cc4ccc5ncccc5c4)c3n2)cn1
inactive: 1 nM 1.37% | 8.33 nM 2% | 100 nM 1.01% | 833.33 nM 2.71% | 10000 nM 2.26%

O=C(O)CCCc1c[nH]c2ccccc12 [3-indolebutyric-acid]
inactive: 1 nM -1.83% | 8.33 nM -1.26% | 100 nM 0.03% | 833.33 nM -3.61% | 10000 nM -2.44%

CC(C)=CCC/C(C)=C/CC/C(C)=C/CSc1ccccc1C(N)=O [farnesyl-thiosalicylic-acid-amide]
inactive: 1 nM -1.77% | 8.33 nM -2.42% | 100 nM -3.06% | 833.33 nM -5.68% | 10000 nM -2.46%

COc1cc(OC)c(C(=O)CCCN2CCCC2)c(OC)c1 [buflomedil]
inactive: 1 nM 1.62% | 8.33 nM 0.64% | 100 nM 4.02% | 833.33 nM 3.26% | 10000 nM 1.28%

CC[C@@H]1C(=O)OC[C@@H]1Cc1cncn1C [pilocarpine]
inactive: 1 nM 0.9% | 8.33 nM 1.12% | 100 nM 1.22% | 833.33 nM 3.49% | 10000 nM 3.05%

CCC(=O)NO
inactive: 1 nM 3% | 8.33 nM 3.18% | 100 nM 1.27% | 833.33 nM 1.39% | 10000 nM 2.29%

CCNC(=O)C[C@@H]1N=C(c2ccc(Cl)cc2)c2cc(OC)ccc2-n2c(C)nnc21
inactive: 1 nM -1.97% | 8.33 nM -1.13% | 100 nM 0.74% | 833.33 nM -0.08% | 10000 nM -9.5%

O=C1Nc2ccc(Cl)c3c2C1(CCCCN1CC=C(c2ccc(Cl)cc2)CC1)CCC3 (stereo not given)
inactive: 1 nM 0.36% | 8.33 nM -1.45% | 100 nM -2.5% | 833.33 nM -2.84% | 10000 nM -3.25%

Nc1ncnc2c1ncn2[C@H]1CC[C@@H](CO)O1 [dideoxyadenosine]
inactive: 1 nM 2.15% | 8.33 nM 2.41% | 100 nM 2.1% | 833.33 nM 1.23% | 10000 nM 4.14%

Cc1cc(C)c2c(N)c(C(=O)NCc3ccc(Cl)cc3)sc2n1
inactive: 1 nM 1.18% | 8.33 nM -1.88% | 100 nM -0.97% | 833.33 nM -0.85% | 10000 nM 0.14%

OC[C@@H](O)[C@@H](O)[C@H](O)[C@@H](O)CO [sorbitol]
inactive: 1 nM 0.49% | 8.33 nM -0.64% | 100 nM -0.23% | 833.33 nM 1.86% | 10000 nM 1.46%

CO/N=C1/C[C@@H](C(=O)NC[C@@H](O)c2ccccc2)N(C(=O)c2ccc(-c3ccccc3C)cc2)C1 [OT-R-antagonist-1]
inactive: 1 nM -0.95% | 8.33 nM 1.59% | 100 nM -0.48% | 833.33 nM 1.09% | 10000 nM -1.5%
